For test [1], the target named is Paired box protein Pax-6 (Homo sapiens) (UniProt P26367). In words: ATG_Pax6_CIS: Attagene CIS-FACTORIAL HepG2 Assay for human Paired Box 6 (PAX6) (AID 2282956). The conditions noted are these: HepG2 CIS-FACTORIAL PAX6 reporter transcription, RNA readout; actives raise or lower the signal. Summed up:
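DMSO-referenced bidirectional fits of reporter mRNA fluorescence; HepG2 with transient cis-promoter MRTUs, 24 h post-dose, RT-PCR plus capillary electrophoresis detection.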

The nature of test [2]: ATG_PXRE_CIS: Attagene CIS-FACTORIAL HepG2 Assay for human Pregnane X Receptor Element (PXRE) (AID 2282957). The conditions noted are these: HepG2 Attagene CIS-FACTORIAL PXRE reporter, mRNA; actives raise or lower the signal. Summed up:
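Fluorescent capillary electrophoresis of amplified reporter cDNA gave the signal, collected 24 h after dosing HepG2 cells that held transfected cis-element reporter constructs.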

A short description of test [3]: ATG_PPRE_CIS: Attagene CIS-FACTORIAL HepG2 Assay for human Peroxisome Proliferator-activated Response Element (PPRE) (AID 2282958). The conditions noted are these: HepG2 PPRE cis-element reporter, Attagene transcription factor profiling; actives raise or lower the signal. In short, it runs like this: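 After human HepG2 hepatoma cells were transiently transfected with cis-promoter reporter constructs, they were exposed to test chemicals for 24 hours. Reporter RNA was then reverse-transcribed, PCR-amplified, FAM-labeled, HpaI-digested and quantified by capillary electrophoresis.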

Test [4] is described as follows: ATG_RORE_CIS: Attagene CIS-FACTORIAL HepG2 Assay for human RAR-related Orphan Receptor Element (RORE) (AID 2282959). The conditions noted are these: HepG2 Attagene cis-factorial RORE reporter, mRNA; actives raise or lower the signal. Summed up:
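Measured here: transcript induction of a cis-regulated reporter in HepG2 cells transiently transfected via FuGene 6. After 24 h, RNA was processed by RT-PCR and fluorescent capillary electrophoresis; DMSO defined baseline activity.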

Test [5] in a line: ATG_Sox_CIS: Attagene CIS-FACTORIAL HepG2 Assay for human SRY-box transcription factor (SOX) (AID 2282960). As to conditions: HepG2 Attagene cis-factorial SOX reporter, mRNA; actives raise or lower the signal. In short, it runs like this:
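Using transiently transfected HepG2 cells, reporter transcription driven by cis elements was assessed 24 h after dosing. Signal was fluorescence of capillary-separated RT-PCR products, with DMSO defining baseline activity.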

Test [6] in a line: ATG_SREBP_CIS: Attagene CIS-FACTORIAL HepG2 Assay for human Sterol Regulatory Element Binding (SREBP) (AID 2282962). As to conditions: HepG2 Attagene cis-factorial SREBP reporter, mRNA; actives raise or lower the signal. In short, it runs like this: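 In this cis-format assay, HepG2 liver cells express reporters controlled by promoter elements responsive to native transcription factors. Exposure lasts 24 h; reporter mRNA fluorescence from capillary electrophoresis gives the signal, fitted bidirectionally against DMSO.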

The target in test [7] is Signal transducer and activator of transcription 3 (Homo sapiens) (UniProt P40763). In words: ATG_STAT3_CIS: Attagene CIS-FACTORIAL HepG2 Assay for human Signal Transducer and Activator of Transcription 3 (STAT3) (AID 2282963). The conditions noted are these: HepG2, Attagene cis-factorial STAT3 reporter transcription; actives raise or lower the signal. Summed up: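 Uses human liver HepG2 transiently carrying cis-regulated reporter transcription units. Following 24 h dosing, reporter mRNA induction was detected by RT-PCR and capillary electrophoresis, analysed bidirectionally versus DMSO.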

Test [8] can be described thus: ATG_TA_CIS: Attagene CIS-FACTORIAL HepG2 Assay for human TA Basal Promoter (AID 2282964). As to conditions: HepG2 Attagene CIS-factorial TA basal promoter reporter; actives raise or lower the signal. In short, it runs like this:
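Background-control readout: TA basal promoter reporter mRNA, fitted in both directions relative to DMSO. Measured by RT-PCR and capillary electrophoresis 24 hours after treating HepG2 human liver cells transiently carrying multiplexed cis-regulated reporter constructs.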

Test [9] is described as follows: ATG_TCF_b_cat_CIS: Attagene CIS-FACTORIAL HepG2 Assay for human T-Cell-Factor with beta-catenin (TCF/b-cat) (AID 2282965). The conditions noted are these: HepG2 TCF/beta-catenin cis-reporter transcription, actives raise or lower the signal. Summed up:
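In this cis-format system, transfected HepG2 cells report endogenous transcription factor activity. Readout after 24 h exposure is reporter transcript abundance from RT-PCR and capillary electrophoresis, analysed for gain or loss of signal versus DMSO.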

Test [10] in a line: ATG_TGFb_CIS: Attagene CIS-FACTORIAL HepG2 Assay for human Transforming Growth Factor (TGF) (AID 2282967). The conditions noted are these: HepG2 Attagene CIS TGFb reporter, mRNA transcription; actives raise or lower the signal. In short, it runs like this:
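Endogenous TGFB1-linked transcription factor activity read as reporter mRNA via RT-PCR and capillary electrophoresis, 24 h after dosing transiently transfected HepG2 cells. Gain or loss of signal fitted relative to DMSO.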

A short description of test [11]: ATG_VDRE_CIS: Attagene CIS-FACTORIAL HepG2 Assay for human Vitamin D Receptor Element (VDRE) (AID 2282968). The conditions noted are these: HepG2 VDRE cis-reporter transcription, actives raise or lower the signal. Summed up: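 Transfected HepG2 reporter cells, chemical treatment 24 h. RNA isolated, cDNA amplified with reporter-specific primers, products analysed by capillary electrophoresis. Endpoint fitted in both directions versus DMSO.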

In test [12] the target is Nuclear receptor subfamily 1 group I member 3 (Homo sapiens) (UniProt Q14994). In words: ATG_CAR_TRANS: Attagene TRANS-FACTORIAL HepG2 Assay for human Constitutive Androstane Receptor (CAR) (AID 2282969; active = hit-call score of the fitted dose curve at least 0.9, where 1 is the maximum;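 also: activators raise reporter mRNA above DMSO so AC50 marks induction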). The conditions noted are these: HepG2 Attagene TRANS-FACTORIAL CAR reporter. Summed up: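 Steps: transient transfection of HepG2 with multiple GAL4-UAS reporter units; 24 h compound incubation; RNA isolation, RT-PCR, 6-FAM primer extension, HpaI digest; capillary electrophoresis. Gain-of-signal relative to DMSO negative control.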

For test [13], the target named is Estrogen receptor (Homo sapiens) (UniProt P03372). Description: ATG_ERa_TRANS: Attagene TRANS-FACTORIAL HepG2 Assay for human Estrogen Receptor alpha (ERa) (AID 2282970; active = hit-call score of the fitted dose curve at least 0.9, where 1 is the maximum). As to conditions: HepG2 Attagene TRANS ERa GAL4 reporter, mRNA. In short, it runs like this: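 One of 30 multiplexed endpoints from a HepG2 TRANS system, this one reports ERa-Gal4-driven reporter mRNA. Transcripts were quantified 24 hours post-dosing by fluorescent RT-PCR and capillary electrophoresis, with activity scored as induction over DMSO.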

Test [14] addresses X-box-binding protein 1 (Homo sapiens) (UniProt P17861). In words: ATG_Xbp1_CIS: Attagene CIS-FACTORIAL HepG2 Assay for human X-box Binding Protein 1 (XBP1) (AID 2282972). The conditions noted are these: HepG2 XBP1 cis-element reporter, Attagene multiplex; actives raise or lower the signal. Summed up:
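Changes in reporter transcript abundance, read by RT-PCR and capillary electrophoresis, reflect endogenous transcription factor activity. Transfected HepG2 cells received compound for 24 hours; DMSO defined baseline for bidirectional analysis.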

A short description of test [15]: ATG_TAL_CIS: Attagene CIS-FACTORIAL HepG2 Assay for human TAL Basal Promoter (AID 2282966).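 Also: background control endpoint measuring basal TAL promoter reporter mRNA not a specific factor.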 As to conditions: HepG2 Attagene cis-factorial TAL promoter reporter; actives raise or lower the signal. In short, it runs like this:
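Transiently transfected HepG2 (cis-regulated reporter units), 24 h treatment, mRNA read by fluorescent CE after RT-PCR; bidirectional fit, DMSO baseline.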

Test [16] concerns the target Steroid hormone receptor ERR1 (Homo sapiens) (UniProt P11474). In words: ATG_ERRa_TRANS: Attagene TRANS-FACTORIAL HepG2 Assay for human Estrogen-Related Receptor alpha (ERRa) (AID 2282971; active = hit-call score of the fitted dose curve at least 0.9, where 1 is the maximum). The conditions noted are these: HepG2 Attagene TRANS reporter, ERRa transactivation. Summed up:
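HepG2 cells transiently transfected with multiplexed GAL4-UAS reporter units reading chimeric ERRa-Gal4 activity; 24 h compound exposure. Reporter mRNA measured by RT-PCR, 6-FAM labelling, HpaI digest and capillary electrophoresis; gain of signal fitted versus DMSO baseline.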

A short description of test [17]: ATG_M_19_TRANS: Attagene TRANS-FACTORIAL HepG2 Assay for M19 Transcription Factor (Internal Marker) (AID 2282974; active = hit-call score of the fitted dose curve at least 0.9, where 1 is the maximum). The conditions noted are these: HepG2 Attagene TRANS-FACTORIAL M19 internal marker reporter. Summed up:
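Gain-of-signal in reporter mRNA, relative to DMSO, was scored from capillary electrophoresis fluorescence. HepG2 cells carried transiently transfected multiple reporter transcription units and were incubated with test chemicals for 24 h.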

The target of test [18] is Transcription factor Sp1 (Homo sapiens) (UniProt P08047). In words: ATG_Sp1_CIS: Attagene CIS-FACTORIAL HepG2 Assay for human Specificity Protein 1 (Sp1) (AID 2282961). As to conditions: HepG2 Sp1 cis-reporter transcription, actives raise or lower the signal. In short, it runs like this: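 After transient transfection of HepG2 cells with cis-promoter reporter units and 24 h chemical treatment, reporter transcripts were quantified by RT-PCR and capillary electrophoresis fluorescence. Gain- and loss-of-signal fitted against DMSO.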

The nature of test [19]: ATG_GAL4_TRANS: Attagene TRANS-FACTORIAL HepG2 Assay for GAL4 (Internal Marker) (AID 2282976; active = hit-call score of the fitted dose curve at least 0.9, where 1 is the maximum). The conditions noted are these: HepG2 Attagene TRANS GAL4 internal marker reporter. Summed up:
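HepG2 cells transiently transfected with multiplexed GAL4-UAS reporter constructs were dosed for 24 h. Reporter mRNA was measured by RT-PCR, 6-FAM primer extension, HpaI digestion and capillary electrophoresis, and gain of signal was fitted relative to DMSO.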

In test [20] the target is Estrogen-related receptor gamma (Homo sapiens) (UniProt P62508). Description: ATG_ERRg_TRANS: Attagene TRANS-FACTORIAL HepG2 Assay for human Estrogen-Related Receptor gamma (ERRg) (AID 2282977; active = hit-call score of the fitted dose curve at least 0.9, where 1 is the maximum;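 also: hits increase reporter signal over DMSO so potencies reflect activators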). The conditions noted are these: HepG2 Attagene TRANS reporter, ERRg transactivation. Summed up: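 Readout: fluorescent reporter-mRNA fragments resolved by capillary electrophoresis after RT-PCR and HpaI cut. Cells: transiently transfected HepG2 carrying GAL4-UAS reporters driven by exogenous NR-Gal4 chimeras, dosed 24 h. Activity fitted upward relative to DMSO baseline.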

From PubChem BioAssay (EPA / NIEHS) come the findings set out here.

Results filed as inconclusive are left out. Activity calls are given as the source filed them. The calls were made as follows, unless noted: active = hit-call score of the fitted dose curve at least 0.9, where 1 is the maximum; inactive = score below 0.9.

Estrogen-related receptor gamma (Homo sapiens), sequence (P62508 whole entry, looked up, the tested form may be a part): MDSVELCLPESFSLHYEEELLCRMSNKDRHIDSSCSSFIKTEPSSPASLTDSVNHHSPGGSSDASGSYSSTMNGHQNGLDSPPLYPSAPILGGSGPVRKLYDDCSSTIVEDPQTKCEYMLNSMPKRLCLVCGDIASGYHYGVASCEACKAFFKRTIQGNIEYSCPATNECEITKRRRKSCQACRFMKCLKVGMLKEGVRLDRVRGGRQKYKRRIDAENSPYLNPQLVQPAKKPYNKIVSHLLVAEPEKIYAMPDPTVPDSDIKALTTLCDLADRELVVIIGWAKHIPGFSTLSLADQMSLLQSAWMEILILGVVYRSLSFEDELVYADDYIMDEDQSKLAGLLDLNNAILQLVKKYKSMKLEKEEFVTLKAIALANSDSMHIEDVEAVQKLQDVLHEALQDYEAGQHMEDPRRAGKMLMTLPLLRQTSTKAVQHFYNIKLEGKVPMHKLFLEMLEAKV
Estrogen receptor (Homo sapiens), sequence (P03372 whole entry, looked up, the tested form may be a part): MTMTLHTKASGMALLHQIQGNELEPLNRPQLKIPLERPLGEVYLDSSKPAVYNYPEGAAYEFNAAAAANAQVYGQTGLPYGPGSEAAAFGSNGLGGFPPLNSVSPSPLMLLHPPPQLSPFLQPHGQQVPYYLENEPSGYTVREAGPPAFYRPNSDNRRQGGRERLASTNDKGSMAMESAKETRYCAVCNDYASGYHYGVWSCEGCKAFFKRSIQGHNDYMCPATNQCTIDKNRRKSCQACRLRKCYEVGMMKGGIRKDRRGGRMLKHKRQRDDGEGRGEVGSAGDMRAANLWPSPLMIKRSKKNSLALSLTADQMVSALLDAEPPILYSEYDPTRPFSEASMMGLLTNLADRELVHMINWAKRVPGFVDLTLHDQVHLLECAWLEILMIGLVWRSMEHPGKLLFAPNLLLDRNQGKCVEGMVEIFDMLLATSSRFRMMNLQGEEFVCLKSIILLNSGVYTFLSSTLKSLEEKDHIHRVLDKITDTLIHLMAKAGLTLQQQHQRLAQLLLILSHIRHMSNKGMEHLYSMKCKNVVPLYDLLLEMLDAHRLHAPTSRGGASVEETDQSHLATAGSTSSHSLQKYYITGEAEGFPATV
Signal transducer and activator of transcription 3 (Homo sapiens), sequence (P40763 whole entry, looked up): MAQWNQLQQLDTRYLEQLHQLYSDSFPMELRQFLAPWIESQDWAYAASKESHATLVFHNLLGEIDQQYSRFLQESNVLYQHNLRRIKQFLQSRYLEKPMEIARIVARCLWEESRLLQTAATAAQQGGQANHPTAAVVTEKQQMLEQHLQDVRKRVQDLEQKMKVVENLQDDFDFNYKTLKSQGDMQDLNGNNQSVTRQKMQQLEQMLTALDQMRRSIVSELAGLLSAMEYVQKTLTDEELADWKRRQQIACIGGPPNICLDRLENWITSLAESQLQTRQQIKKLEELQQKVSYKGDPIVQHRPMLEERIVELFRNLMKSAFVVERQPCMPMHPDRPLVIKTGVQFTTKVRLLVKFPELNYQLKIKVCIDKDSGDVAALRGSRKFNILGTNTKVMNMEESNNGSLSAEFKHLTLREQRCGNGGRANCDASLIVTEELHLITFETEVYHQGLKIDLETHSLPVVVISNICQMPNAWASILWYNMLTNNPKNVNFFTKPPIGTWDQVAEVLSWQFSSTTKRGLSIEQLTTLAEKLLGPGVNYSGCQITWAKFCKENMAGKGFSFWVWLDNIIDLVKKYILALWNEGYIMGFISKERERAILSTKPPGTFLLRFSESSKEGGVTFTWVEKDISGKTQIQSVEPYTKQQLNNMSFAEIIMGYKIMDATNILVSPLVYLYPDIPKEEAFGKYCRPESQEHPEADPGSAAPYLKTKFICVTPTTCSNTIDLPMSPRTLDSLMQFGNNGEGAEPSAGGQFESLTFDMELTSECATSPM
Steroid hormone receptor ERR1 (Homo sapiens), sequence (P11474 whole entry, looked up, the tested form may be a part): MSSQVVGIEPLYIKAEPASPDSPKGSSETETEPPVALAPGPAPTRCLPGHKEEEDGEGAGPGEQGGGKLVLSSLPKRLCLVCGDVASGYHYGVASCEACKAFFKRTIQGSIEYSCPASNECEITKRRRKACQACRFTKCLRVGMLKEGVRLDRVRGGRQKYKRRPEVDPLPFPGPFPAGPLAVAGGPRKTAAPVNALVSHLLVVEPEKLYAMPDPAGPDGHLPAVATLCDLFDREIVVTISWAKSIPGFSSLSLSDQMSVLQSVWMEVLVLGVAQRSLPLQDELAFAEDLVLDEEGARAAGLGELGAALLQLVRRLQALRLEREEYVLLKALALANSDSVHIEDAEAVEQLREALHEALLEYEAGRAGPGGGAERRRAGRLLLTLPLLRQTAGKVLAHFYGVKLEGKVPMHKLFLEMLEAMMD
X-box-binding protein 1 (Homo sapiens), sequence (P17861 whole entry, looked up): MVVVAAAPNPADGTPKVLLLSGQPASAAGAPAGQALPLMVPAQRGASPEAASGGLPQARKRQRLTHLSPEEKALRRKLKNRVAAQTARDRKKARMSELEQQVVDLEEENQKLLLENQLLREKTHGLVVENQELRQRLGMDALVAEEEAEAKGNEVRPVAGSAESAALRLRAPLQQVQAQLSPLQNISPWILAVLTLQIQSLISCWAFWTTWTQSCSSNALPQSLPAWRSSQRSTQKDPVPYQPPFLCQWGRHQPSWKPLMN
Nuclear receptor subfamily 1 group I member 3 (Homo sapiens), sequence (Q14994 whole entry, looked up, the tested form may be a part): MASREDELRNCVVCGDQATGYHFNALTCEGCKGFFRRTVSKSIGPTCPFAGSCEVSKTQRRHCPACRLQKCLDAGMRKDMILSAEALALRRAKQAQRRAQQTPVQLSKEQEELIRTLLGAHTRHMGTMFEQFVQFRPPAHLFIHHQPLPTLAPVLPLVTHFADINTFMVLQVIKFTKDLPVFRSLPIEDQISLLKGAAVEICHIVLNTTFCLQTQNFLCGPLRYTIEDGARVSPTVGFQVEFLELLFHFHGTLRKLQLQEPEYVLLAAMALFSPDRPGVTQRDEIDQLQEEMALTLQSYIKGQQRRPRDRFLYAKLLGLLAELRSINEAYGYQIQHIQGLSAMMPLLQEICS
Transcription factor Sp1 (Homo sapiens), sequence (P08047 whole entry, looked up): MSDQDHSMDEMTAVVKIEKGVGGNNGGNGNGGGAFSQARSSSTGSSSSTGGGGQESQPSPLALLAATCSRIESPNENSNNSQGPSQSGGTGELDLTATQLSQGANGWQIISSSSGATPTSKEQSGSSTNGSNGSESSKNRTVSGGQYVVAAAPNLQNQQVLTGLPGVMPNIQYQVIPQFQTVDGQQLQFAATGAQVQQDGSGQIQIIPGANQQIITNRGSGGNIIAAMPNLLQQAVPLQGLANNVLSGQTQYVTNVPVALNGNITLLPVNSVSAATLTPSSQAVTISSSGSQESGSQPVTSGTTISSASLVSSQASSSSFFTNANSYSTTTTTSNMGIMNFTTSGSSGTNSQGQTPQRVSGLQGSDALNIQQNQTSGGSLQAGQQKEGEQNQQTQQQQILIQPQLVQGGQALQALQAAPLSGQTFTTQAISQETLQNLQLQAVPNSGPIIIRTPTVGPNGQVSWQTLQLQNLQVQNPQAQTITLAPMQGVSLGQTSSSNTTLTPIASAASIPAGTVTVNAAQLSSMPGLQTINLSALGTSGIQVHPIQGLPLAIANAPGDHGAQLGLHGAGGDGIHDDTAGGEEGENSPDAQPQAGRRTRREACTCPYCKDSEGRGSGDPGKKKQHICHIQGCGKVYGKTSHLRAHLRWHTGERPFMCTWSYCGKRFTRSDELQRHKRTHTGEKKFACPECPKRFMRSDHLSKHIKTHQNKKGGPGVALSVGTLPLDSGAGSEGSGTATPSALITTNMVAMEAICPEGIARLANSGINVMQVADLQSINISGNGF
Paired box protein Pax-6 (Homo sapiens), sequence (P26367 whole entry, looked up): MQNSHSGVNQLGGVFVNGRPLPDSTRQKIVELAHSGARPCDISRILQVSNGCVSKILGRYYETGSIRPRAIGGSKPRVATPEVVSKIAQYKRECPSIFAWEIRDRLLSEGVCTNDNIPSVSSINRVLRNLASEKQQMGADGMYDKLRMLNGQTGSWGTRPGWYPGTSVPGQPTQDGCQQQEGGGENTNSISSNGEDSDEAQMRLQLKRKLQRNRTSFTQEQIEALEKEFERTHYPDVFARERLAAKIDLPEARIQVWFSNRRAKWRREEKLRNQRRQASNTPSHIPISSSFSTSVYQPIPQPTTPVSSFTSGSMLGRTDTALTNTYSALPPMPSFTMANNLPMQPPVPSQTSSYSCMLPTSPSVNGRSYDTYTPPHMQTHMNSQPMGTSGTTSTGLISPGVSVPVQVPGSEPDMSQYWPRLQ

One may read the AC50 as the concentration at which the activity in the assay is half-maximal. For the compound `CCCCCCC1(C)CCC(=O)O1` (stereo unspecified), the compound was called inactive in [1], in test [3], in [4], in test [5], in test [6] and in test [7]. Moreover, the result in test [8], in [9], in test [10], in [11], in test [12] and in [13] was inactive. Also, the call in [14] was inactive. In addition, in test [2], the AC50 was 30.3 µM (active).

In the case of `O=S(=O)(O)c1cc(S(=O)(=O)O)c2ccc3c(S(=O)(=O)O)cc(S(=O)(=O)O)c4ccc1c2c43`, the compound was called inactive in test [1], in test [2], in test [3], in test [4], in [5] and in [6]. For the same compound, the outcome in [7], in test [8], in test [9], in test [15], in test [10] and in test [11] was inactive. Besides, the outcome in test [13], in [16], in test [14] and in [17] was inactive.

As to `CCCCCCCC[N+](C)(CCCCCCCC)CCCCCCCC`, the outcome in test [1], in test [2], in test [3], in test [4], in test [5] and in test [18] was inactive. The call in test [7], in test [8], in test [9], in test [15], in [10] and in test [13] was inactive. Besides, the outcome in [14] and in [17] was inactive.

Turning to `COc1cc(C)ccc1C(C)C`, the compound was called inactive in [1], in test [2], in [3], in test [4], in [5] and in test [18]. Also, the compound was called inactive in test [6], in test [8], in test [9], in test [15], in [10] and in [11]. The outcome in [13], in test [14], in test [17], in test [19] and in test [20] was inactive.

Consider `CC(C)=CCCC(C)C=O` (stereo unspecified), for which the call in test [1], in test [3], in test [4], in test [5], in test [6] and in test [7] was inactive. The call in test [8], in test [9], in [10], in test [12], in test [13] and in [14] was inactive. In test [17], the result was inactive. The AC50 in test [2] is 8.29 µM (active); in test [11] it was 32 µM (active).

As for `CCOC(=O)c1ccc(N(C)C)cc1`, the compound was called inactive in test [1], in test [3], in test [4], in test [5], in test [18] and in test [6]. Besides, the compound was classed as inactive in [8], in [9], in [15], in test [12], in test [13] and in test [14]. Besides, the call in test [17] was inactive. In addition, the AC50 in test [2] was 28.1 µM (active); in [11] it was 65.8 µM (active).

On to `c1ccc2c(c1)ccc1ncccc12`, for which the call in test [1], in [3], in test [4], in test [5], in test [18] and in [7] was inactive. Also, the result in test [8], in [9], in test [15], in test [10], in [13] and in test [16] was inactive. Also, the call in [14], in test [17], in [19] and in test [20] was inactive. Further, in test [2], the AC50 is 25.3 µM (active).

`CCCCCCOC(=O)C(C)CC` (stereo unspecified): the compound was called inactive in test [1], in test [2], in [3], in test [4], in [5] and in [18]. The outcome in test [7], in test [8], in test [9], in [15], in test [10] and in test [12] was inactive. Moreover, the compound was called inactive in test [13], in test [16], in [14], in [17], in test [19] and in test [20].
